From PubChem BioAssay
RORg inh: blocks mouse ROR gamma transcriptional activity | Drosophila S2 Gal4-RORgamma UAS-luciferase reporter, 20 h | 5.4% of 310,000 active | Potency, µM (titrated, usually from 53.6 µM), for the others: at the top dose activity change, negative = inhibition, most hits filed as inhibitors; further: nearly all actives have a fitted effect of over 60% in size
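Drosophila S2 cells stably expressing Gal4-DBD/mouse RORγ fusion under metallothionein promoter plus UAS-luciferase; compound 1 h, then 700 uM CuSO4 induction for 20 h at ambient temperature; inhibition read as reduced luminescence.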
VP16 counter: Gal4-VP16 reporter inhibition counter-screen | Drosophila S2 Gal4-VP16 UAS-luciferase, luminescence, 20 h | Potency, µM (doses to about 53.6 µM), for inactives: at the top dose activity, negative = inhibition, most hits filed as inhibitors | 3.5% of 310,000 active;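 further: Gal4-VP16 expression switched on by copper sulfate through the metallothionein promoter; nearly all actives have a fitted effect of over 50% in size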
TDP1 block: inhibitors of human tyrosyl-DNA phosphodiesterase TDP1; Q9NUW8; recombinant TDP1, AlphaScreen DNA substrate cleavage; Potency, µM (highest dose often 130 µM), for inactives: top-dose activity change, negative = inhibition, most hits filed as inhibitors; 0.28% of 350,000 active; AID 485290; further: nearly all actives have a fitted effect of over 40% in size
Target sequence (Q9NUW8 whole entry, looked up): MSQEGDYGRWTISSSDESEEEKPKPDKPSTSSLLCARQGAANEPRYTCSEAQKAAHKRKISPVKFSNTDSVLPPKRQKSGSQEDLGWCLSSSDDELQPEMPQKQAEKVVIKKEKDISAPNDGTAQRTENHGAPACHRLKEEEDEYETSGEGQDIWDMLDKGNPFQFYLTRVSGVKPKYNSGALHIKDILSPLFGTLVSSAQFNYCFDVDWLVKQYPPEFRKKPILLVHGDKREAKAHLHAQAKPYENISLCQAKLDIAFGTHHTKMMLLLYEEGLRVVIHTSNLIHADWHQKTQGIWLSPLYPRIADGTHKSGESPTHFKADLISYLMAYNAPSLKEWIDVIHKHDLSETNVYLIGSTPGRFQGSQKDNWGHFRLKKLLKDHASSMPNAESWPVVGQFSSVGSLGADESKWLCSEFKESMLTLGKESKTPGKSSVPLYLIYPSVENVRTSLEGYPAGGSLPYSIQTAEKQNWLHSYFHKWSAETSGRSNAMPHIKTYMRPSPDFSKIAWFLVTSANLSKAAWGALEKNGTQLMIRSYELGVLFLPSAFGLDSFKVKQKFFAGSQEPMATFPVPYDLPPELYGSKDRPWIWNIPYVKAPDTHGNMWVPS
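Here, a 5' biotin and 3' phosphotyrosine-FITC DNA oligonucleotide reports Tdp1 activity: intact substrate bridges AlphaScreen beads, while cleavage leaves a 3' phosphate and drops signal. All incubations at room temperature.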
TDP1 cell CPT: growth inhibition of DT40 Tdp1-/-;hTDP1 cells with camptothecin (screen for TDP1 inhibitors); chicken DT40 Tdp1-/-;hTDP1 cells + 20 nM CPT, ATP luminescence, 48 h; Potency, µM (top dose mostly 46.2 µM), for the others: top-dose activity change, negative = growth inhibition, hits mostly inhibitors; 12% of 420,000 active; AID 686979; further: nearly all actives have a fitted effect of over 55% in size
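Cell growth measured by CellTiter-Glo luminescence after a minimum 48 h, 37 C compound exposure with 20 nM CPT in Tdp1-knockout DT40 cells stably expressing hTDP1, seeded 400/well; qHTS titration format.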
DT40 TDP1 no CPT: qHTS for Inhibitors of human tyrosyl-DNA phosphodiesterase 1 (TDP1): qHTS in cells in absence of CPT; Potency, µM (titrated, usually from 46.2 µM), inactives show at the top dose activity change, negative = growth inhibition, usual class: inhibitors; DT40 Tdp1-/- hTDP1 cells, no CPT, ATP luminescence, 48 h; 15% of 420,000 active; further: nearly all actives have a fitted effect of over 55% in size
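Readout: luminescence from CellTiter-Glo after 30 min in the dark at RT. Cells: DT40 Tdp1-/- with stable hTDP1, 400/well. Exposure: compounds alone, ≥48 hr, 37 °C.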
Numbers without * were called inactive; u = inconclusive; x = no result given; [ ] = dose if it differs, or a comment. Sampled rows, rich in hits. Any-hit rate of the full collection: about 19%. The call rests on the fitted dose curve; in most records, active means well fitted curve in the direction sought with a large enough effect; inconclusive means small, poorly fitted or top-dose-only effect, or another doubt; inactive means no such curve, though single readings can be large; an effect the other way counts as inactive or inconclusive. On the % scale 0 is the no-effect control and ±100 the full control effect; potency means the concentration at half of the fitted maximal effect.

SMILES	RORg inh	VP16 counter	TDP1 block	TDP1 cell CPT	DT40 TDP1 no CPT
Cc1nn(CC(=O)Nc2ccccc2F)c(=O)c2c(C)n(-c3ccc(Cl)cc3)nc12	x	x	2.7%	23.1µM*	u
CCN(CC)c1nc(-c2ccccc2)nc2ccccc12	-4.4%	2.5%	2.6%	14.6µM*	u
Cc1ccc(N2CC(C(=O)N3CCC(C(=O)Nc4nncs4)CC3)CC2=O)cc1 (stereo not given)	17.2%	-0.7%	15.5%	-3.9%	-23.5%
COc1ccc(/C=C/C(=O)c2cc(Br)ccc2O)cc1OC	8.6%	-16.3%	8.0%	-26.2%	-28.5%
Cc1csc(NC(=O)c2cc[n+]([O-])cc2)n1	13.8%	-21.6%	6.1%	-3.6%	2.8%
CCS(=O)(=O)N1CCCC(C(=O)Oc2ccc(Br)cc2)C1 (stereo not given)	23.3%	6.5%	0.2%	-4.1%	-11.7%
CCOC(=O)c1c(C)[nH]c(C(=O)Nc2ccc(C)c(Cl)c2)c1C	-3.7%	u	2.6%	x	x
CCOc1ccc(OCC)c(NC(=O)CSc2nc3c(c(=O)n(C)c(=O)n3C)n2C(C)C)c1	14.4%	-5.7%	7.3%	16.4µM*	20.6µM*
COc1cc(/C=N/NC(=S)Nc2cccc(Cl)c2C)ccc1OCC(=O)N1CC(C)OC(C)C1 (stereo not given)	1.58µM*	2.51µM*	5.4%	14.6µM*	14.6µM*
Cc1ccc(N=C2CCCN2Cc2ccccc2)c(C#N)c1	-4.0%	-7.9%	-1.2%	u	20.6µM*
COc1cc(NC(=S)NC(=O)c2ccccc2C)ccc1NC(=O)c1cccs1	2.51µM*	8.91µM*	7.4%	u	u
CC12CC(NC(=O)N1c1cccc(C(=O)NCc3ccc4c(c3)OCO4)c1)c1cc(Cl)ccc1O2 (stereo not given)	u	-17.9%	5.3%	18.4µM*	18.4µM*
Cc1cccc(C)c1NC(=O)C(c1ccccc1)n1c(=O)c(-c2ccccc2)nc2ccccc21 (stereo not given)	x	x	x	u	16.4µM*
Cc1ccccc1-c1ccc2ncnc(N3CCN(C)CC3)c2c1	u	u	x	u	16.4µM*
COc1ccc(CNC(=O)CN(c2ccc(C(C)C)cc2)S(=O)(=O)c2c(C)nn(C)c2C)cc1	x	x	6.4%	u	u
COc1ccc(/C=C/C(=O)c2cc(F)ccc2OC(=O)c2ccc(OC)c(OC)c2)cc1OC	8.91µM*	u	-6.3%	u	-68.8%
CCC(=O)N=c1sc2cc(F)cc(F)c2n1C	x	x	x	2.8%	-7.4%
O=C(Nc1ccc2c(c1)Cc1ccccc1-2)c1ccco1	9.8%	-1.8%	2.9%	-29.3%	-8.7%
CC(C)Cn1c(-c2ccc(Cl)cc2)cnc1SCC(=O)N1CCOCC1	-15.5%	15.0%	4.0%	u	u
COCCNC(=O)Cn1cc2c(n1)-c1c(oc(C(=O)N3CCCC3)c1C)CC2	x	x	-7.7%	-22.6%	-1.9%
O=C(c1cc(S(=O)(=O)N2CCOCC2)ccc1Cl)N1CCc2ccccc2C1	7.1%	10.1%	3.6%	-29.8%	u
CCc1ccc(OCC(=O)N/N=C(\C)c2ccc3c(c2)OCCO3)cc1	33.0%	2.4%	1.1%	2.6%	-6.3%
Oc1c(Cl)cc(Cl)cc1C=Nc1ccc2c(c1)OCCO2	14.1µM*	-20.5%	4.5%	-11.6%	-2.4%
Cc1cc(OCC(=O)N(Cc2ccc(N(C)C)cc2)CC2CCCO2)ccc1Cl (stereo not given)	x	x	4.7%	23.1µM*	-99.8%
CS(=O)(=O)Nc1cccc(NC(=O)c2cccc3c(-c4cccnc4)coc23)c1	x	x	x	11.6µM*	16.4µM*
SMILES	RORg inh	VP16 counter	TDP1 block	TDP1 cell CPT	DT40 TDP1 no CPT
COc1ccc(NC(=O)C2Cc3c(-c4ccc(NC(C)=O)cc4)ccnc3O2)cc1 (stereo not given)	x	x	x	u	16.4µM*
CCOC(=O)N1CCN(C(=O)CSCC(=O)Nc2nc(-c3ccccc3)cs2)CC1	u	-17.3%	2.7%	20.6µM*	u
N#Cc1ccc(-c2ccc(OCC(=O)NN=Cc3ccncc3)cc2)cc1	x	x	-9.7%	u	u
COc1cccc(C2NC(=O)CCC2[N+](=O)[O-])c1 (stereo not given)	-3.2%	-0.9%	x	50.8%	-6.5%
Cc1cc(C)c2c(c1)/C(=N/NC(=S)Nc1ccc(F)cc1)CCC2	-21.9%	15.8µM*	8.8%	-7.4%	-28.2%
COC(=O)c1[nH]c2cc(OC)ccc2c1NC(=O)CCN1CCCCC1	22.6%	1.5%	-1.1%	4.4%	-10.3%
CCN(CC)c1ccc(NC(=S)NC(=O)Cc2ccccc2)cc1	2.51µM*	2.51µM*	11.3%	-24.7%	u
O=C(NC1CCCC1)c1cc(-c2ccc(Cl)c(Cl)c2)on1	15.0%	-6.0%	-0.2%	u	u
Fc1ccc(CN(Cc2ccccc2)C(c2cccs2)c2nnnn2C2CCCCC2)cc1 (stereo not given)	u	u	2.3%	u	16.4µM*
CC(NC(C(=O)c1ccccc1)c1ccccc1)c1ccccc1 (stereo not given)	x	x	x	3.6%	-13.8%
COc1ccc(C(C#N)=Cc2ccccc2OC)cc1	x	x	x	6.51µM*	5.17µM*
CCc1ccccc1NC(=O)Cn1c(-c2nonc2N)nc2ccccc21	x	x	-2.3%	0.5%	-5.0%
CCN(CC)C(=O)c1cccc(-c2ccc(OC)cc2)c1	26.1%	21.4%	5.2%	-28.5%	21.7%
Cc1ccc(S(=O)(=O)N2CCCN(C(=O)CNC(=O)c3ccccc3)CC2)cc1	x	x	-0.8%	1.7%	-4.5%
O=C(CSc1nnc(-c2ccncc2)n1Cc1ccccc1)NC1CCCc2ccccc21 (stereo not given)	18.1%	7.2%	5.5%	-30.4%	u
COC(=O)c1c(NS(=O)(=O)Cc2ccccc2)sc2c1CCCC2	-1.6%	2.4%	4.0%	-10.1%	-1.7%
COc1cccc2c3c(c(=O)[nH]c12)CC(C)(C)O3	x	x	x	-4.7%	-5.6%
CCC(C)c1ccc(OCC(=O)Nc2cccc(-c3nc4ncccc4o3)c2)cc1 (stereo not given)	x	x	2.1%	-89.1%	16.4µM*
CCOc1ccc(C(=O)CCC(=O)N2CCC(C(=O)OC)CC2)cc1	4.5%	2.1%	x	-1.3%	-27.5%
Nc1c(Cl)cc(C2=NCCn3nc4cc(C(F)(F)F)ccc4c32)cc1Cl	x	x	4.1%	20.6µM*	20.6µM*
C[C@@H]1C[C@](C)(C(=O)c2ccco2)C=C1c1ccco1	4.4%	3.4%	-1.9%	x	x
CCCCCC(=O)N1C[C@@H](O)[C@H](n2cc(C3CC3)nn2)C[C@@H]1c1ccc(OC)cc1	x	x	x	-3.3%	-9.5%
CCN(C[C@H]1N[C@@](Cc2ccccc2)(C(=O)OC)[C@H]2C(=O)N(Cc3ccccc3)C(=O)[C@@H]12)S(=O)(=O)c1ccc(-c2ccccc2)cc1	x	x	0.3%	-13.9%	-12.2%
CCOC(=O)C1=C(C)NC2=C(C(=O)CC(C)(C)C2)C1c1cccc(C)n1 (stereo not given)	-3.7%	-20.6%	3.8%	-8.4%	-2.8%
O=C(COC(=O)Cc1ccc(F)cc1)Nc1ccc2[nH]c(=O)[nH]c2c1	x	x	x	-0.5%	-19.1%
N#Cc1ccsc1NC(=O)CN1CCN(S(=O)(=O)c2ccc3ccccc3c2)CC1	u	-8.4%	4.5%	u	16.4µM*
